Each sequence was assayed against T1, ETS1 (UniProt P14921) (assay: ETS1 binding intensity (PBM fluorescence) in presence of RUNX1, normalised to ETS1-only experiment (arbitrary fluorescence units); higher = stronger binding). Settings: ETS1 concentration 1 nM; RUNX1 concentration 25 nM.
T1 sequence: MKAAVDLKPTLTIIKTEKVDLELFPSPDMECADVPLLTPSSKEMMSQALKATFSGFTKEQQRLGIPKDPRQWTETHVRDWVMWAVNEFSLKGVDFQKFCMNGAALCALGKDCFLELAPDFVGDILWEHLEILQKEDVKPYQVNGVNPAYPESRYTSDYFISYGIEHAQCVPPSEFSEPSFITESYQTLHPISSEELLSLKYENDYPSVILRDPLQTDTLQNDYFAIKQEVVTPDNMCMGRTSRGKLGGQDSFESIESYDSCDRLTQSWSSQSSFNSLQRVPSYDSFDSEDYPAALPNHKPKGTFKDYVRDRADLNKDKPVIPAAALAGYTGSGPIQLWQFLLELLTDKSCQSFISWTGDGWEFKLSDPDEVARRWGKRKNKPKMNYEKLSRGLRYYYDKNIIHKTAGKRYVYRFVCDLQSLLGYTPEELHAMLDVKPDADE
ACAGATGGTCCGGAACTTCAGAAAACCACTCATTGT gave an ETS1 binding intensity of 592. GGCGGAACTTGTGCGTACGCTGGAAAACCGCTGGGG gave an ETS1 binding intensity of 545. For TGAATATTCTTCCGCACGTACCCACATGGCTCACTT, the ETS1 binding intensity was 337. GCGTTTCCCCCTTGGGGTTATAGCAACCACCTCCTC gave an ETS1 binding intensity of 358. AGCACCCCACATCCTGCACCCCACAACCCAGATCCC was tested, and the ETS1 binding intensity was 546. Sequence TGCCGTTTCCGGGTCACCCAGGCAGCTTGTGGCGGC has an ETS1 binding intensity of 478. TTTTCCCACTTCCTAGGTTGTGGTGGGGATTACACA gave an ETS1 binding intensity of 571. In the case of TGGGCCAGCACGTCCGGGTGGTCAGGACGCGCGCTT, the ETS1 binding intensity is reported as 451. AGACCCGGACCGGAACCTTGGCGCGGTGACGCTAGT was tested, and the ETS1 binding intensity was 975. With TACCGCTGCTTCCTGCCTGCGCGGTGAGCCTGTGCC the ETS1 binding intensity was 802. In the case of GAAAGCTGCACTATTTCCTGAGGTTAGAGGTTTAAA, the ETS1 binding intensity is reported as 502. Work on AACAGATCCTTCCTGGCCCCCACTAGCCACAGGTTT yielded an ETS1 binding intensity of 421. With CCGCCCTCCACCGAGTTCCGGCCACAGAGCGGGCCC the ETS1 binding intensity was 547. In the case of CCGGGAGGGACGGAGGATGTGTGGTTCTGTCTCCTT, the ETS1 binding intensity is reported as 553. AGGTGGGAGGAAGTTCCTACCCCGGCGCGGTGTGCA showed an ETS1 binding intensity of 620. GGTCTGGAGGATGTTTGCAGCTGCTGTGGGTGGTGG was tested, and the ETS1 binding intensity was 530. In the case of TATGACCAGGGGAGGGAAGTGACCACAGCATATCAC, the ETS1 binding intensity is reported as 823. CTTGTTATCCTTCCGGAGGCGGTAACTCATGAGAGA was tested, and the ETS1 binding intensity was 352. CCAGAGCAGGATGTTCTGCTGTGGCTAGATAAGCCC showed an ETS1 binding intensity of 916. With AACCAAGAGGATTTCCTGCCCACACACTCAGCGTCT the ETS1 binding intensity was 751. For TGGCTGGGCAGGAAGGCCTGTGGCTTACGGTTCCTG, the ETS1 binding intensity was 651. GCTGCGCAGAGGAAACCAGGCTTGTTGGTTTTCATG was tested, and the ETS1 binding intensity was 457. Sequence CTGGGGCTGAGGGAGGGATGTGGTGGGGCCCAGGCT has an ETS1 binding intensity of 521. In the case of AGCGGTGTTTCAGGATGTGAGGGCCCGCAGGAGCCG, the ETS1 binding intensity is reported as 837. Sequence TGTTGGCTGTCCTCCGGAAACCCGCGCCTGGGTCGC has an ETS1 binding intensity of 1930. TGCACTCCACTTCCCCTCGCCCGCAGTGAGCAGTCA gave an ETS1 binding intensity of 450. Work on TGAGTCATTTCCTGGGTGGGGGCCACAAGACCAGGT yielded an ETS1 binding intensity of 553. For TGGCAGGATGCCGTTAAATATGTAACCACATGTCTC, the ETS1 binding intensity was 1250. With GGATGGCGGAAGAGGCGGCTGAGGCCGCAGGACGTG the ETS1 binding intensity was 4800. With ACAGGAAGTCAGCTGAGTACCGAGCAAGCCGCATGC the ETS1 binding intensity was 2090. Work on GAACTGAAGAAGGCAGGAAGCCACAGGCTCCTGGGT yielded an ETS1 binding intensity of 2280. CCAGAAAGCTCCTCCTTCCGCCACAACACGATCACT gave an ETS1 binding intensity of 451. Sequence GGGGCAGGAAACAGCGTCCTGCGCGGGTAGCCCCTG has an ETS1 binding intensity of 918. TGCTCCACTCGGAAGTGGTGCCGCAGCTCTTCGATG was tested, and the ETS1 binding intensity was 800. In the case of CTGTTCTCATCCGCCCGCTCTGAGTCACCCACACCT, the ETS1 binding intensity is reported as 441. For CTGTCAGGATGTTGGCTTGTGAGCCCACAATCCTCT, the ETS1 binding intensity was 451. For TAGCCATCGTGCAAAGGATGTGGTGAAGTCAGTCAG, the ETS1 binding intensity was 2620. Sequence TGGTGTGACCAGGATGTGAACCGCGGCAAGCTGCCT has an ETS1 binding intensity of 992. With CCGAGCCGGCCTCTTCCGCCGCAAGTCCCTCCCCAA the ETS1 binding intensity was 428. Work on CTGCACAAGGAAGCGCCTGTGTTGCTGTGGGCGGAG yielded an ETS1 binding intensity of 402.

Reference: the supplement of paper PMC10681739
